The record followed here is ChEMBL document CHEMBL4513216, “Probing the Open Global Health Chemical Diversity Library for Multistage-Active Starting Points for Next-Generation Antimalarials” (ACS Infect Dis, 2020).

In all, about 69,000 compounds went through this assay and about 8,600 (12%) showed an effect of 50% or more. The sample as a whole holds a higher share of strong results than the screen did.

For this assay, the system named is Plasmodium berghei. The assay is described as follows: Screen against P. berghei liver stage (PbLuc), transformed with Luciferase, at 10uM. In kind it is functional, HepG2. As to conditions: tested at 10 uM.
Regarding `O=C(NCC(=O)N1CCCC(c2ccccc2)CC1)c1ccoc1` (centres undefined), the INHIBITION is 23.4%.
For `O=C(c1ccc2[nH]nnc2c1)N1CC[C@H](O)[C@]2(CCCO2)C1` the value was 1.62%; for `Cc1nc(C)n(CCC(=O)NCC2CCCOC2)n1` (centres undefined), 26.55%; for `O=C1O[C@@H]2CN(Cc3ccccn3)C[C@@H]2N1CCCc1ccc(F)cc1`, 15.1%.
In the case of `Cc1ccc(C)c(CSc2nnc(C(N)Cc3ccccc3)o2)c1` (centres undefined), the INHIBITION stood at 43.8%.
For `Cc1noc(C2CCCN(C(=O)c3cc(Cl)ccc3F)C2)n1` (centres undefined) the value was -49.5%.
Regarding `CC(C)CC(=O)NCc1cccc(OCCN(C)C2CCOCC2)c1`, the INHIBITION stood at 71.3%.
With `COc1ccc(C(N)=O)cc1NCc1noc(-c2ccsc2)n1`, the INHIBITION is 9.06%.
In the case of `Cc1c(C)n(Cc2ccccn2)c2nc3c(c(N)c12)CCCC3`, the INHIBITION turned out to be 58.4%.
To `Cc1nc(C)n(C2CCCN(C(=O)c3cccc4[nH]ncc34)C2)n1` (centres undefined) belongs -50.8%.
In the case of `O=C(N1CCCC1)N1CCC2(CC1)C(=O)N(CC1CC1)c1ccccc12`, the INHIBITION is 23.5%.
To `CC(C)c1cc(NC(=O)CN2CCCC(Cn3cncn3)C2)on1` (centres undefined) belongs 5.58%.
Take `Cn1cc(CN2CCO[C@@H]3CN(Cc4ccoc4)C[C@@H]3C2)cn1`: the INHIBITION is recorded as -18.4%.
For `Cc1cccc(C(=O)N2CCCCC2c2[nH]ncc2S(C)(=O)=O)c1` (centres undefined) the value was 4.08%; for `Cc1cc(C)n(CC(C)NCc2cnc3c(C)cccn23)n1` (centres undefined), 60.4%.
On to `Cc1ccc(C2CN(C(=O)NCc3nnc4ccccn34)CCO2)o1` (centres undefined), for which the INHIBITION turned out to be 61.3%.
For `CC1(c2ccccc2)CCCN(Cc2cncn2C2CCCC2)C1` (centres undefined), the INHIBITION is 89.6%.
To `Cn1ccc(C(=O)NCc2ccc(N3CCCCC3)nc2)cc1=O` belongs 46.2%.
Take `Cc1nc(-c2ccccc2)sc1CSC(C)C(N)=O` (centres undefined): the INHIBITION stood at -48.3%.
For `Cc1cccc(Nc2cc(C3CCCN(CC(N)=O)C3)ccn2)n1` (centres undefined) the value was 81.55%; for `CC(C)NC1CCc2c(ccc(=O)n2CC2CC2)C1` (centres undefined), 47.4%.
Turning to `COCC1N(C(=O)Nc2ccccc2)C2CCC1(O)CC2` (centres undefined), the INHIBITION worked out at 8.61%.
With `Cc1nc(C)c(CN2CCC(N(C)Cc3nnc(C4CC4)o3)C2)s1` (centres undefined), the INHIBITION is on record as -21.9%.
As to `Cc1nccc(NCc2cc3n(n2)CCCN(C(=O)C2CCC2)C3)n1`, the INHIBITION is given as 21.1%.
With `O=C(c1ccoc1)N(Cc1cccnc1)C1CC1`, the INHIBITION was found to be 17.1%.
With `Cn1ncc2c(=O)[nH]c(CN3CCCC3c3ccccc3Cl)nc21` (centres undefined), the INHIBITION was found to be -19.6%.
To `CCc1cc(=O)[nH]c(-c2ccc(NC(CO)CC(C)C)nc2)n1` (centres undefined) belongs -27.4%; to `Cc1nnc(N2C[C@H](C(=O)NCC3CC3)[C@@H]3CCO[C@@H]3C2)s1`, -19.7%.
For the compound `OCc1nnc2n1CCN(c1cnccn1)C2`, the INHIBITION came to 28.5%.
Turning to `N#Cc1cnc(N2CCC3(CC2)OCCO3)nc1N`, the INHIBITION was 1.61%.
For `O=C1CC(N(C(=O)c2ccc(Cl)c(Cl)c2)C2CC2)C(=O)N1` (centres undefined) the value was 31.8%; for `O=C(c1ccccc1)N1CCS(=O)(=O)[C@@H]2CCNCC[C@@H]21`, 38.2%.
For `CCC1=NN2C(=N)C(=Cc3cccn3-c3ccc(Br)cc3)C(=O)N=C2S1` the value was 65.4%.
To `Cc1ccc(=O)n(Cc2csc(N(C)C3CC3)n2)n1` belongs -40.6%; to `COCC(=O)NCCCn1nc2ccccn2c1=O`, 19.7%; to `COCCN1CCC(c2ncc(C(=O)N3CCOCC3)c(C)n2)CC1`, -2.09%.
Regarding `Cc1nc[nH]c1-c1nccn1-c1cccc(CN2CCCC2)c1`, the INHIBITION worked out at 53%.
To `Cc1cc(C)n(-c2ccc(N3CCC4(CC3)OCCO4)nc2)n1` belongs -125%.
Consider `O=C(NCC1(C(=O)O)CCC1)c1nnn(-c2ccc(F)cc2)c1C1CC1`, for which the INHIBITION is reported as 20%.
For `CCc1cnc(N)nc1NCCC(=O)NC1CCCCC1` the value was 68.4%.
For `N#Cc1ccc(CCC(=O)N2CCC(CN3CCOCC3)CC2)cc1` the value was 37.7%.
To `COc1ccccc1C(=O)N1CC(=O)N(Cc2ccco2)CC(O)C1` (centres undefined) belongs 26.8%; to `CSc1ccc(CCNC(=O)Cc2c(C)n[nH]c2C)cc1`, 40.3%; to `CCc1cc(NCc2cccnc2N2CCCCC2)n2ncnc2n1`, 36.2%.
Turning to `CC(C)(C)n1cc(C#N)cc1NC(=O)CCNC(=O)c1ccco1`, the INHIBITION is 26.5%.
For `CN1CC2(CCC(C(=O)O)CC2)Oc2ccccc2C1=O` (centres undefined) the value was -4.35%.
`CC(=O)N1CCC(Cc2cnc(-c3c(C)n[nH]c3C)cn2)C1` (centres undefined): the INHIBITION was found to be 36.4%.
For `CCN1CCC2(COCc3c(C)nc(N(C)C)nc32)C1` (centres undefined) the value was 2.59%; for `Cc1nnc(CN2CCOC(c3ccc(Cl)c(Cl)c3)C2)o1` (centres undefined), 15.9%.
For `CC(C1CC1)N(C)Cc1nnc(-c2ccco2)o1` (centres undefined) the value was 21.5%.
For `Cc1ccc(CN2Cc3nccn3CC(Cn3cncn3)C2)s1` (centres undefined) the value was -9.02%; for `Cc1c(C(C)NCC2CCCC2)cnn1-c1ccc(F)cc1F` (centres undefined), 62.9%; for `O=C(c1ncccn1)N1CCC2(CC1)COC(COc1ccccn1)C2` (centres undefined), 12.6%.
Take `Cc1cccc(N2CCCC2c2nc(C)ncc2CN(C)C)n1` (centres undefined): the INHIBITION is on record as -3.94%.
